# Measured values published in PubChem BioAssay AID1159580 (chemical genetic matrix, 2015).
# About 2,000 (36%) of roughly 5,500 compounds were called active. Another 18% or so got no clear call; they are omitted. The list shows a part of the results. Unmarked numbers belong to inactive results. No stated cut-off is given here; in the data, active means normalized growth mostly below about 0.91 (no sharp cut-off); inconclusive means no clear call, values can overlap the other calls; inactive means mostly above about 0.92.
# Assay: chemical genetic growth profiling, strain panel (AID 1159580);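 further: tested at 20 µM; growth read once vehicle control cultures reached saturation at 30 °C; 1 = growth at the plate median or of vehicle wells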
# Details: growth OD
# [1] = S. cerevisiae deletion strains, locus YDL101C, strain DUN1, stronger effect = lower value
# [2] = S. cerevisiae deletion strains, locus YHR030C, strain SLT2, stronger effect = lower value
compound,measurement,setting,value
CC(=O)/C(=C\Nc1ncccn1)S(=O)(=O)c1ccc(Cl)cc1,normalized growth,"S. cerevisiae deletion strains, locus YAL013W, strain DEP1, stronger effect = lower value",1.01
same,normalized growth,"S. cerevisiae deletion strains, locus YBR229C, strain ROT2, stronger effect = lower value",1
same,normalized growth,"S. cerevisiae deletion strains, locus YCL061C, strain MRC1, stronger effect = lower value",1
same,normalized growth,[1],1.01
same,normalized growth,"S. cerevisiae deletion strains, locus YDR150W, strain NUM1, stronger effect = lower value",0.977
same,normalized growth,"S. cerevisiae deletion strains, locus YEL061C, strain CIN8, stronger effect = lower value",1
same,normalized growth,"S. cerevisiae deletion strains, locus YGR078C, strain PAC10, stronger effect = lower value",1
same,normalized growth,"S. cerevisiae deletion strains, locus YGR229C, strain SMI1, stronger effect = lower value",1
same,normalized growth,[2],0.822
same,normalized growth,"S. cerevisiae deletion strains, locus YHR087W, strain rtc3, stronger effect = lower value",0.98
same,normalized growth,"S. cerevisiae deletion strains, locus YJL187C, strain SWE1, stronger effect = lower value",1
same,normalized growth,"S. cerevisiae deletion strains, locus YJR043C, strain POL32, stronger effect = lower value",1.05
same,normalized growth,"S. cerevisiae deletion strains, locus YJR075W, strain HOC1, stronger effect = lower value",0.941
same,normalized growth,"S. cerevisiae deletion strains, locus YLR039C, strain RIC1, stronger effect = lower value",0.927
same,normalized growth,"S. cerevisiae deletion strains, locus YLR058C, strain SHM2 (second series), stronger effect = lower value",0.993
same,normalized growth,"S. cerevisiae deletion strains, locus YLR085C, strain ARP6, stronger effect = lower value",0.918
same,normalized growth,"S. cerevisiae deletion strains, locus YLR262C, strain YPT6, stronger effect = lower value",0.89
same,normalized growth,"S. cerevisiae deletion strains, locus YML094W, strain GIM5, stronger effect = lower value",0.97
same,normalized growth,"S. cerevisiae deletion strains, locus YMR219W, strain ESC1, stronger effect = lower value",0.998
same,normalized growth,"S. cerevisiae deletion strains, locus YMR263W, strain SAP30, stronger effect = lower value",0.987
same,normalized growth,"S. cerevisiae deletion strains, locus YNL128W, strain TEP1, stronger effect = lower value",1.01
same,normalized growth,"S. cerevisiae deletion strains, locus YNL153C, strain GIM3, stronger effect = lower value",1.01
same,normalized growth,"S. cerevisiae deletion strains, locus YNL298W, strain CLA4 (second series), stronger effect = lower value",0.954
same,normalized growth,"S. cerevisiae deletion strains, locus YNL322C, strain KRE1, stronger effect = lower value",0.946
same,normalized growth,"S. cerevisiae deletion strains, locus YNR030W, strain Alg12, stronger effect = lower value",0.975
same,normalized growth,"S. cerevisiae deletion strains, locus YPL055C, strain LGE1, stronger effect = lower value",0.925
same,normalized growth,"S. cerevisiae deletion strains, locus YPL241C, strain CIN2, stronger effect = lower value",0.98
same,normalized growth,"S. cerevisiae deletion strains, locus YPR135W, strain CTF4, stronger effect = lower value",0.9
same,normalized growth,"S. cerevisiae strains, strain wild type, stronger effect = lower value",1
Cn1cncc1S(=O)(=O)/C(C#N)=C/c1ccccc1Sc1ccc(Cl)cc1,normalized growth,"S. cerevisiae deletion strains, locus YAR019C, strain CDC15, stronger effect = lower value",0.987
same,normalized growth,"S. cerevisiae deletion strains, locus YBL105C, strain PKC1, stronger effect = lower value",0.973
same,normalized growth,"S. cerevisiae deletion strains, locus YBR135W, strain CKS1, stronger effect = lower value",0.975
same,normalized growth,"S. cerevisiae deletion strains, locus YBR136W, strain MEC1, stronger effect = lower value",0.972
same,normalized growth,"S. cerevisiae deletion strains, locus YBR160W, strain CDC28, stronger effect = lower value",0.983
same,normalized growth,"S. cerevisiae deletion strains, locus YDL017W, strain CDC7, stronger effect = lower value",0.976
same,normalized growth,"S. cerevisiae deletion strains, locus YDL028C, strain MPS1, stronger effect = lower value",0.979
same,normalized growth,[1],0.976
same,normalized growth,"S. cerevisiae deletion strains, locus YDL108W, strain KIN28, stronger effect = lower value",0.979
same,normalized growth,"S. cerevisiae deletion strains, locus YDL132W, strain cdc53, stronger effect = lower value",0.97
same,normalized growth,"S. cerevisiae deletion strains, locus YDL214C, strain PRR2, stronger effect = lower value",0.771
same,normalized growth,"S. cerevisiae deletion strains, locus YDR052C, strain DBF4, stronger effect = lower value",0.983
same,normalized growth,"S. cerevisiae deletion strains, locus YDR054C, strain cdc34, stronger effect = lower value",0.982
same,normalized growth,"S. cerevisiae deletion strains, locus YDR226W, strain ADK1, stronger effect = lower value",0.962
same,normalized growth,"S. cerevisiae deletion strains, locus YDR477W, strain SNF1, stronger effect = lower value",0.773
same,normalized growth,"S. cerevisiae deletion strains, locus YER123W, strain YCK3, stronger effect = lower value",0.729
same,normalized growth,"S. cerevisiae deletion strains, locus YER133W, strain GLC7, stronger effect = lower value",0.786
same,normalized growth,"S. cerevisiae deletion strains, locus YFL009W, strain cdc4, stronger effect = lower value",0.971
same,normalized growth,"S. cerevisiae deletion strains, locus YFL029C, strain CAK1, stronger effect = lower value",0.984
same,normalized growth,"S. cerevisiae deletion strains, locus YFR003C, strain YPI1, stronger effect = lower value",0.98
same,normalized growth,"S. cerevisiae deletion strains, locus YFR019W, strain FAB1, stronger effect = lower value",0.75 (active)
same,normalized growth,"S. cerevisiae deletion strains, locus YFR028C, strain CDC14, stronger effect = lower value",0.969
same,normalized growth,"S. cerevisiae deletion strains, locus YGR040W, strain KSS1, stronger effect = lower value",0.752
same,normalized growth,"S. cerevisiae deletion strains, locus YGR052W, strain FMP48, stronger effect = lower value",0.713
same,normalized growth,"S. cerevisiae deletion strains, locus YGR092W, strain DBF2, stronger effect = lower value",0.619
same,normalized growth,[2],0.368 (active)
same,normalized growth,"S. cerevisiae deletion strains, locus YHR079C, strain IRE1, stronger effect = lower value",0.668
same,normalized growth,"S. cerevisiae deletion strains, locus YHR082C, strain KSP1, stronger effect = lower value",0.6 (active)
same,normalized growth,"S. cerevisiae deletion strains, locus YHR205W, strain SCH9, stronger effect = lower value",0.617
same,normalized growth,"S. cerevisiae deletion strains, locus YIL147C, strain SLN1, stronger effect = lower value",0.973
same,normalized growth,"S. cerevisiae deletion strains, locus YJL095W, strain BCK1, stronger effect = lower value",0.726
same,normalized growth,"S. cerevisiae deletion strains, locus YJL128C, strain PBS2, stronger effect = lower value",0.944
same,normalized growth,"S. cerevisiae deletion strains, locus YJL157C, strain FAR1, stronger effect = lower value",0.723
same,normalized growth,"S. cerevisiae deletion strains, locus YJR016C, strain ILV3, stronger effect = lower value",0.982
same,normalized growth,"S. cerevisiae deletion strains, locus YJR066W, strain TOR1 (second series), stronger effect = lower value",0.771
same,normalized growth,"S. cerevisiae deletion strains, locus YJR066W, strain TOR1, stronger effect = lower value",0.678
same,normalized growth,"S. cerevisiae deletion strains, locus YKL048C, strain ELM1, stronger effect = lower value",0.845
same,normalized growth,"S. cerevisiae deletion strains, locus YKL067W, strain YNK1, stronger effect = lower value",0.854
same,normalized growth,"S. cerevisiae deletion strains, locus YKL101W, strain HSL1, stronger effect = lower value",0.828
same,normalized growth,"S. cerevisiae deletion strains, locus YKL193C, strain SDS22, stronger effect = lower value",0.976
same,normalized growth,"S. cerevisiae deletion strains, locus YKL203C, strain TOR2, stronger effect = lower value",0.815
same,normalized growth,"S. cerevisiae deletion strains, locus YLR113W, strain HOG1, stronger effect = lower value",0.81 (active)
same,normalized growth,"S. cerevisiae deletion strains, locus YLR133W, strain CKI1, stronger effect = lower value",0.73 (active)
same,normalized growth,"S. cerevisiae deletion strains, locus YLR403W, strain SFP1, stronger effect = lower value",0.619 (active)
same,normalized growth,"S. cerevisiae deletion strains, locus YML070W, strain DAK1, stronger effect = lower value",0.8
same,normalized growth,"S. cerevisiae deletion strains, locus YMR001C, strain CDC5, stronger effect = lower value",0.971
same,normalized growth,"S. cerevisiae deletion strains, locus YMR205C, strain PFK2 (second series), stronger effect = lower value",0.829
same,normalized growth,"S. cerevisiae deletion strains, locus YMR277W, strain FCP1, stronger effect = lower value",0.973
same,normalized growth,"S. cerevisiae deletion strains, locus YNL006W, strain LST8, stronger effect = lower value",0.984
same,normalized growth,"S. cerevisiae deletion strains, locus YNL020C, strain ARK1, stronger effect = lower value",0.716
same,normalized growth,"S. cerevisiae deletion strains, locus YNL161W, strain CBK1, stronger effect = lower value",0.978
same,normalized growth,"S. cerevisiae deletion strains, locus YNL183C, strain NPR1, stronger effect = lower value",0.807
same,normalized growth,"S. cerevisiae deletion strains, locus YNL207W, strain RIO2, stronger effect = lower value",0.971
same,normalized growth,"S. cerevisiae deletion strains, locus YNL222W, strain SSU72, stronger effect = lower value",0.98
same,normalized growth,"S. cerevisiae deletion strains, locus YNL307C, strain MCK1 (second series), stronger effect = lower value",0.681
same,normalized growth,"S. cerevisiae deletion strains, locus YOL078W, strain AVO1, stronger effect = lower value",0.966
same,normalized growth,"S. cerevisiae deletion strains, locus YOL136C, strain PFK27, stronger effect = lower value",0.674 (active)
same,normalized growth,"S. cerevisiae deletion strains, locus YOR061W, strain CKA2, stronger effect = lower value",0.758
same,normalized growth,"S. cerevisiae deletion strains, locus YOR119C, strain RIO1, stronger effect = lower value",0.776
same,normalized growth,"S. cerevisiae deletion strains, locus YOR231W, strain MKK1, stronger effect = lower value",0.794
same,normalized growth,"S. cerevisiae deletion strains, locus YOR329C, strain SCD5, stronger effect = lower value",0.978
same,normalized growth,"S. cerevisiae deletion strains, locus YPL031C, strain PHO85, stronger effect = lower value",0.743
same,normalized growth,"S. cerevisiae deletion strains, locus YPL153C, strain RAD53, stronger effect = lower value",0.798
same,normalized growth,"S. cerevisiae deletion strains, locus YPL204W, strain HRR25, stronger effect = lower value",0.699
same,normalized growth,"S. cerevisiae deletion strains, locus YPL209C, strain IPL1, stronger effect = lower value",0.975
same,normalized growth,"S. cerevisiae deletion strains, locus YPL256C, strain CLN2, stronger effect = lower value",0.73 (active)
same,normalized growth,"S. cerevisiae deletion strains, locus YPR025C, strain CCL1, stronger effect = lower value",0.977
same,normalized growth,"S. cerevisiae deletion strains, locus YPR106W, strain ISR1, stronger effect = lower value",0.981
same,normalized growth,"S. cerevisiae deletion strains, locus YPR111W, strain DBF20, stronger effect = lower value",0.962
same,normalized growth,"S. cerevisiae deletion strains, strain NNK1, stronger effect = lower value",0.967
same,normalized growth,"S. cerevisiae deletion strains, strain TSCII, stronger effect = lower value",0.974
